{
  "source": "PubChem BioAssay (NCI)",
  "note": "“And” between values parts separate entries of the source, which are not always exact repeats. Equal entries are not always repeated. Compounds without any hit were thinned out: in the full panel of roughly 83,000, 20% have a hit.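 Growth was measured after 48 h exposure to one concentration of compound in 96-well plates. Values under 10 count as active.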 The source made the active and inactive calls.",
  "data": [
    {"system": "MDA-MB-468 breast", "assay": "NCI-60 one-dose screen, 48 h (100 = growth as untreated, 0 = no growth, -100 = all killed)", "details": "10 µM unless noted", "values": [
      {"compound": "Nc1c(Br)cc2c3c(cccc13)-c1ccccc1-2", "growth": "3.54% (active)"},
      {"compound": "C[C@@H]1CC[C@@H]2[C@@H]1[C@H](OC(=O)/C=C/C1CCCCC1)[C@]1(C3CCCCC3)C[C@@H](OC(=O)CO)[C@@]2(C)O1", "growth": "59.5% (inactive)"},
      {"compound": "c1ccc(CSC(c2ccccc2)c2ccccc2)cc1", "growth": "124% (inactive)"},
      {"compound": "O=C(N/N=C/c1ccc(N(CCCl)CCCl)cc1)c1cccc2ccccc12", "growth": "56.2% (inactive)"},
      {"compound": "NC(=O)c1c(Br)c(Br)c(Br)c(Br)c1C(=O)O", "note": "(tested in a mixture with another compound)", "growth": "93.7% (inactive) and 101% (inactive)"},
      {"compound": "C[CH2][Sn]([Cl])([Cl])[CH2]C.Oc1ccccc1C=NCCN=Cc1ccccc1O", "growth": "103% (inactive)"},
      {"compound": "N#[N+]c1cnc([O-])[nH]c1=O", "growth": "88.4% (inactive)"},
      {"compound": "O=C(O)CC(Br)C(=O)CBr", "note": "(stereo unspecified)", "growth": "105% (inactive)"},
      {"compound": "CC(CO)NC1CCCCC1", "note": "(stereo unspecified)", "growth": "107% (inactive)"},
      {"compound": "C[C@]12CCc3sc(Nc4ccc(OC(F)(F)F)cc4)nc3C1=CC[C@@H]1[C@@H]2CC[C@]2(C)C(=O)CC[C@@H]12", "growth": "69.1% (inactive)"},
      {"compound": "Cc1ccc(S(=O)(=O)F)cc1C(=O)O", "growth": "92.5% (inactive)"},
      {"compound": "CCC1CCC(=O)O1", "note": "(stereo unspecified)", "growth": "99.3% (inactive) and 109% (inactive)"},
      {"compound": "C[C@@]12CC=C3c4nc(Nc5cccc(O)c5)sc4CC[C@]3(C)[C@H]1CC[C@]1(C)C(=O)CC[C@@H]21", "growth": "32.2% (inactive)"},
      {"compound": "C/C(=C\\c1cc(C(F)(F)F)n(-c2ccc(N)cc2)n1)[C@@H]1C[C@@H]2O[C@]2(C)CCC[C@H](C)[C@H](O)[C@@H](C)C(=O)C(C)(C)[C@@H](O)CC(=O)O1", "growth": "-16.6% (active)"},
      {"compound": "C[CH2][Pb]([CH2]C)([CH2]C)[O]C(=O)c1ccc(N)cc1", "growth": "-11.9% (active)"},
      {"compound": "CC[C@@H]1[C@@H](C)O[C@@](O)([C@@H](C)[C@H](O)[C@H](C)[C@H]2OC(=O)/C=C/C=C/[C@H](C)[C@@H]([C@@H](C)[C@@H](O)[C@H](C)[C@@]3(O)C[C@@H](O[C@H]4C[C@@H](O)[C@H](O)C(C)O4)[C@H](CC)[C@@H](C)O3)OC(=O)/C=C/C=C/[C@@H]2C)C[C@H]1O[C@@H]1C[C@@H](O)[C@H](O)C(C)O1", "note": "(stereo partly specified)", "growth": "-83.6% (active)"},
      {"compound": "CC(=O)OC1CCC2C3CCC4=C/C(=N/OC(=O)c5ccc(N(CCCl)CCCl)cc5)CCC4(C)C3CC(C)C12", "note": "(stereo unspecified)", "growth": "67.2% (inactive)"},
      {"compound": "O=[N+]([O-])/C=C/c1ccc([N+](=O)[O-])cc1", "growth": "77.7% (inactive)"},
      {"compound": "COC(=O)[C@@H](C)C[C@H](Cc1ccccc1)NC(=O)c1csc(CC[C@H](C(C)C)N(C)C(=O)[C@@H](NC(=O)[C@H]2CCCCN2C)C(C)C)n1", "growth": "8.45% (active)"},
      {"compound": "O=C(Cc1ccccc1)c1ccccc1", "growth": "106% (inactive)"},
      {"compound": "CCOC(=O)c1ccccc1C(=O)OCC", "growth": "81% (inactive)"},
      {"compound": "COC(=O)[C@H]1[C@@H](O)[C@@]2(O)c3c(OC)cc(OC)cc3O[C@@]2(c2ccc(OC)cc2)[C@@H]1c1ccccc1", "growth": "-16.5% (active)"},
      {"compound": "Cc1cc(C)nc(C)c1.[Cl][Hg][Cl]", "growth": "113% (inactive)"},
      {"compound": "CC(CC(C#N)(c1ccccc1)c1ccccc1)N1CCOCC1", "note": "(stereo unspecified)", "growth": "107% (inactive)"},
      {"compound": "CN(Cc1cccnc1)N=O", "growth": "103% (inactive)"},
      {"compound": "COS(=O)(=O)c1ccccc1", "growth": "114% (inactive)"},
      {"compound": "Cc1ccc(Nc2nc3c(s2)C2=CC[C@@H]4[C@H](CC[C@]5(C)C(=O)CC[C@@H]45)[C@@]2(C)CC3)cc1", "growth": "32.3% (inactive)"},
      {"compound": "COc1ccccc1/C=C(/C)[N+](=O)[O-]", "growth": "14.4% (inactive) and 103% (inactive)"},
      {"compound": "O=C1c2ccccc2C(=O)N1N1CC1c1ccccc1", "note": "(stereo unspecified)", "growth": "104% (inactive)"},
      {"compound": "CC1([N+](=O)[O-])COP(=O)(Nc2ccc(F)cc2)OC1", "note": "(stereo unspecified)", "growth": "110% (inactive)"},
      {"compound": "CC1=C(CN)C2=C(C)C3(CC3)[C@@](C)(O)C(=O)C2=C1", "growth": "73.2% (inactive)"},
      {"compound": "Cc1cc([N+](=O)[O-])c(Cl)cc1NS(=O)(=O)c1ccccc1", "growth": "59.4% (inactive)"},
      {"compound": "N#CCc1ccccc1", "growth": "101% (inactive)"},
      {"compound": "CC[C@H](CC[C@@H](C)[C@H]1CC[C@H]2[C@@H]3CC[C@H]4C[C@]5(CC[C@]4(C)[C@H]3CC[C@]12C)OO[C@](C)(C(F)(F)F)O5)C(C)C", "growth": "95.2% (inactive)"},
      {"compound": "C1CNC2CCCC2C1", "note": "(stereo unspecified)", "growth": "97.4% (inactive)"},
      {"compound": "CCC1(C)CC(CCNCc2ccccc2O)(c2ccc(C)cc2)CCO1", "note": "(stereo unspecified)", "growth": "110% (inactive)"}
    ]}
  ]
}
